Results: PubChem BioAssay (Tox21)
Records with an inconclusive call do not appear. Activity calls are given as the source filed them. Unless noted, the call rests on the fitted dose curve; in most records, active means well fitted curve in the direction sought with a large enough effect in the repeat runs; inconclusive means weak or mixed curves; inactive means no such curve, though single readings can be large; an effect the other way counts as inactive or inconclusive.

Columns and labels:
[1] = qHTS assay to identify small molecule agonists of the vitamin D receptor (VDR) signaling pathway - cell viability counter screen (AID 743224); conditions: VDR-bla HEK293T viability, CellTiter-Glo luminescence, 16 h; series mostly up to 62.6 µM; further: nearly all actives have a fitted effect of over 50% in size; further: potency means the concentration at half of the fitted maximal effect
In short: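 Compounds were pin-transferred onto VDR-bla cells plated 4 h earlier; following 16 h incubation at 37C, cell viability was quantified by CellTiter-Glo luminescence after 30 min at room temperature.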

[2] = qHTS assay to identify small molecule antagonists of the vitamin D receptor (VDR) signaling pathway - cell viability counter screen (AID 743225); conditions: VDR-bla HEK293T viability, CellTiter-Glo luminescence, 16 h; series mostly up to 61 µM; further: nearly all actives have a fitted effect of over 50% in size; further: potency means the concentration at half of the fitted maximal effect
In short: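 Parallel cytotoxicity test: VDR-UAS-bla HEK 293T, 3 nM (final) 1-alpha,25-dihydroxyvitamin D3 with test compound, 16 h, 37C. Endpoint is CellTiter-Glo luminescence in the same wells.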

[3] = qHTS assay to identify small molecule agonists of the NFkB signaling pathway (AID 1159509; active means well fitted curve in the direction sought with a large enough effect in the signal ratio in the repeat runs, not every such curve was filed as active; the % refers to the signal ratio); conditions: NFkB-bla ME-180 cells, beta-lactamase FRET ratio, 5 h; series mostly up to 61 µM
In short: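 Beta-lactamase reporter assay run in quantitative high-throughput format on an NF-kB-responsive ME-180 line, with 5 hr compound treatment and a FRET-based blue/green fluorescence readout.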

[4] = qHTS assay to identify small molecule agonists of the endoplasmic reticulum stress response signaling pathway - cell viability counter screen (AID 1159517; calls by dose curve;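 further: HeLa cells carrying an ER stress response element beta-lactamase reporter; nearly all actives have a fitted effect of over 50% in size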); conditions: ESRE-bla HeLa viability, CellTiter-Glo luminescence, 5 h; series mostly up to 61 µM
In short: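 Steps: seed 1,500 ESRE-bla HeLa cells per well; incubate overnight at 37 C, 5% CO2; add compounds in DMSO for 5 hr; run FRET substrate 2 hr RT; add CellTiter-Glo, wait 30 min, read luminescence.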

[5] = qHTS assay to identify small molecule antagonists of the retinoid-related orphan receptor gamma (ROR-gamma) signaling pathway - cell viability counter screen (AID 1159520); conditions: Tet-on RORgamma CHO cells viability, ATP luminescence, 16 h; series mostly up to 92.4 µM; further: nearly all actives have a fitted effect of over 50% in size; further: potency means the concentration at half of the fitted maximal effect
In short: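 Tet-on ROR gamma CHO cells were given compounds for 2 hr, then doxycycline hyclate at 1 uM final, and incubated 16 hr at 37 C. Viability was measured as ATP content by CellTiter-Glo luminescence.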

[6] = target: Nuclear receptor ROR-gamma (Homo sapiens) (UniProt P51449); test: qHTS assay to identify small molecule antagonists of the retinoid-related orphan receptor gamma (ROR-gamma) signaling pathway (AID 1159521; further: nearly all actives have a fitted effect of over 50% in size; further: potency means the concentration at half of the fitted maximal effect); conditions: Tet-on RORgamma CHO cells, RORE-luciferase, 16 h; series mostly up to 92.4 µM
In short: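 Decreased RORE-driven luciferase luminescence indicates antagonism. Tet-on RORγ CHO cells received compound, then 1 uM final doxycycline 2 h later; signal read after 16 h incubation.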

[7] = qHTS assay to identify small molecule agonists of the AP-1 signaling pathway - cell viability counter screen (AID 1159525; calls by dose curve; further: nearly all actives have a fitted effect of over 55% in size); conditions: ME-180 AP-1-bla cells viability, ATP luminescence, 5 h; series mostly up to 76.8 µM
In short: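 Same-well cytotoxicity counter screen of the Tox21 10K library in ME-180 cells. The readout is ATP-dependent luminescence after 5 h compound treatment. Data are normalised to DMSO and tetra n-octyl ammonium bromide controls.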

[8] = qHTS assay to identify small molecule agonists of the RXR signaling pathway - cell viability counter screen (AID 1159529); conditions: RXR-alpha-bla HEK293T viability, CellTiter-Glo, 16 h; series mostly up to 76.8 µM; further: nearly all actives have a fitted effect of over 50% in size; further: potency means the concentration at half of the fitted maximal effect
In short: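 In this parallel viability measure, GeneBLAzer RXR-alpha HEK 293T cells (2% charcoal-stripped FBS) were given a 5 hr preincubation, treated with compounds 16 hr at 37 C, and read by CellTiter-Glo luminescence.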

[9] = qHTS assay to identify small molecule agonists of the AP-1 signaling pathway (AID 1159526; calls by dose curve); conditions: ME-180 (cervical carcinoma) AP-1-bla reporter, beta-lactamase FRET ratio, 5 h; series mostly up to 76.8 µM
[10] = qHTS assay to identify small molecule antagonists of the retinoid acid receptor (RAR) signaling pathway - cell viability counter screen (AID 1159551); conditions: C3RL4 cells viability, ATP luminescence (CellTiter-Glo), 6 h; series mostly up to 92.4 µM; further: nearly all actives have a fitted effect of over 35% in size
In short: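 ATP-based viability, C3RL4 cells, 6 h at 37 C with 1 uM final retinol co-added after compound; luminescence read 30 min post CellTiter-Glo, RT.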

[11] = qHTS assay to identify small molecule antagonists of the retinoic acid receptor (RAR) signaling pathway (AID 1159552; further: nearly all actives have a fitted effect of over 50% in size; further: potency means the concentration at half of the fitted maximal effect); conditions: C3RL4 RARE luciferase reporter, retinol-stimulated, 6 h; series mostly up to 92.4 µM
In short: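 C3RL4 RARE-luc cells, overnight plating; retinol 1 uM final added right after compound; 6 hr 37 C; luciferase read at 30 min RT.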

[12] = target: Retinoic acid receptor RXR-alpha (Homo sapiens) (UniProt P19793); test: qHTS assay to identify small molecule agonists of the RXR signaling pathway (AID 1159527; calls by dose curve; further: nearly all actives have a fitted effect of over 35% in size); conditions: HEK293T RXRa-UAS-bla, beta-lactamase ratio, 16 h; series mostly up to 76.8 µM
In short: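 16 hr incubation of compound-treated RXR-alpha-UAS-bla HEK 293T cells (2% charcoal-stripped FBS, 37 C) preceded a 2 hr room-temperature LiveBLAzer FRET substrate step and blue/green fluorescence measurement.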

[13] = qHTS assay to identify small molecule agonists of the retinoic acid receptor (RAR) signaling pathway (AID 1159553); conditions: C3RL4 RARE luciferase reporter, agonist, 6 h; series mostly up to 73.3 µM; further: potency means the concentration at half of the fitted maximal effect
In short: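 Quantitative high-throughput format: the Tox21 10K library was tested on C3RL4 RARE-luciferase cells for 6 hr at 37 C and 5% CO2, with luminescence measured after a 30 min room-temperature reagent step.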

[14] = qHTS assay to identify small molecule agonists of the endoplasmic reticulum stress response signaling pathway (AID 1159516; active means well fitted activation curve with a large enough effect in the signal ratio in the repeat runs, not every such curve was filed as active; the % refers to the signal ratio); conditions: ESRE-bla HeLa, ER stress beta-lactamase reporter, 5 h; series mostly up to 61 µM
In short: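 Using a HeLa line with an ESRE-driven beta-lactamase gene, agonist activity was measured by FRET substrate fluorescence (460 and 530 nm emission) after cells were treated with compounds for 5 hr at 37 C and 5% CO2.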

[15] = qHTS assay to identify small molecule antagonists of the estrogen related receptor (ERR) signaling pathway - cell viability counter screen (AID 1224818); conditions: ERR reporter cell line viability counter screen; series mostly up to 92.2 µM;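 further: viability measured after 17.5 h of compound exposure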
In short: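 Quantitative high-throughput viability counter screen in ERR cells. Compounds (DMSO) incubated 17.5 h at 37 C; read-out was CellTiter-Fluor fluorescence.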

[16] = qHTS assay to identify small molecule antagonists of the estrogen related receptor (ERR) signaling pathway (AID 1224819); conditions: ERR reporter cell line, luciferase inhibition; series mostly up to 46.1 µM
In short: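 ERR reporter cell line (NTP) plated at 2,000 cells/well, settled 6 h at 37C/5% CO2, then exposed to LOPAC compounds for 18 h at 37C. One-Glo luciferase luminescence read after 30 min at room temperature.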

[17] = qHTS assay to identify small molecule agonists of the estrogen related receptor (ERR) signaling pathway (AID 1224820); conditions: ERR reporter cell line, luciferase agonist mode; series mostly up to 46.1 µM
In short: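 Following a 6 h settling period, 2,000 ERR cells per well receive DMSO-dissolved compounds by pin tool and incubate 18 h at 37 C; agonist activity is scored from One-Glo luminescence read 30 min post-addition.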

[18] = qHTS assay to identify small molecule antagonists of the estrogen related receptor signaling pathway with the pleiotropic PPARgamma coactivator (PGC) cell viability counter screen (AID 1224822); conditions: ERR/PGC reporter cell line viability counter screen; series mostly up to 92.2 µM
In short: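 Cytotoxicity in the PGC/ERR cell line is assessed with CellTiter-Fluor, read as fluorescence intensity 30 min after reagent addition, following 17.5 h compound treatment at 37 C.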

[19] = qHTS assay to identify small molecule agonists of the estrogen related receptor signaling pathway with the pleiotropic PPARgamma coactivator (PGC) (AID 1224823); conditions: ERR/PGC reporter cell line, luciferase agonist mode; series mostly up to 92.2 µM
In short: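 In this quantitative high-throughput screen, an 18 h, 37 C treatment of PGC/ERR cells with compounds in DMSO preceded a One-Glo luminescence read taken after 30 min at room temperature.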

Measured: Potency

Retinoic acid receptor RXR-alpha (Homo sapiens), sequence (P19793 whole entry, looked up): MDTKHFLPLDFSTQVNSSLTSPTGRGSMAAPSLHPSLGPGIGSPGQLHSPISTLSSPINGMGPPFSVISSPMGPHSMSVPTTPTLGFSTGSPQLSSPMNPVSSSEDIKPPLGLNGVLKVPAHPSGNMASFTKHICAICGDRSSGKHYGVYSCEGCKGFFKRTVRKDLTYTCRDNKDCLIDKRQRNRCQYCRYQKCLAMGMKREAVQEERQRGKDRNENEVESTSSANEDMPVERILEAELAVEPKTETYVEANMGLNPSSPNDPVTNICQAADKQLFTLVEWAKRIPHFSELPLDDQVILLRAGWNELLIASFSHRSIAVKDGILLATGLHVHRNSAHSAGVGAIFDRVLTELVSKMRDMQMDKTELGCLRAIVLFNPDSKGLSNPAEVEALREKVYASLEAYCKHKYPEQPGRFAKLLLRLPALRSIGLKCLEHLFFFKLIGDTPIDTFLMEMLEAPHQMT

CS/C(C)=N/OC(=O)N(C)SN(C)C(=O)O/N=C(\C)SC
active: [5] 43.3 µM | [6] 38.6 µM | [8] 49 µM
inactive: [1] | [2] | [3] | [4] | [7]

CCOc1ccc(C(C)(C)COCc2cccc(Oc3ccccc3)c2)cc1
inactive: [1] | [2] | [3] | [4] | [5] | [6] | [7] | [9] | [8] | [10]

CC(C)(CCl)C(=O)Cl
inactive: [1] | [3] | [4] | [5] | [6] | [7] | [8] | [10] | [11]

C=C(C#N)CCC#N
inactive: [1] | [2] | [3] | [4] | [5] | [6] | [7] | [9] | [12] | [8] | [10] | [11] | [13]

C=CC(=O)OC(C)(C)C
inactive: [1] | [2] | [3] | [14] | [5] | [6] | [7] | [9] | [8] | [10] | [11] | [13]

CCCC(Cn1cncn1)c1ccc(Cl)cc1Cl (configuration not stated)
inactive: [1] | [2] | [3] | [14] | [4] | [10]

Cc1ccc(-c2c(Cl)nc(C#N)n2S(=O)(=O)N(C)C)cc1
inactive: [2] | [3] | [14] | [4] | [10] | [11]
active: [6] 21.7 µM | [13] 68.5 µM

COP(=S)(OC)Oc1ccc([N+](=O)[O-])cc1Cl
inactive: [1] | [2] | [3] | [14] | [5] | [9] | [10] | [11]
active: [6] 43.3 µM

CCOP(=O)(OCC)Oc1ccc([N+](=O)[O-])cc1
inactive: [1] | [2] | [3] | [4] | [5] | [6] | [7] | [9] | [12] | [8] | [10] | [11] | [13]

CC(=O)CCC(C)=O
inactive: [1] | [2] | [3] | [14] | [5] | [6] | [7] | [9] | [8] | [10]

Oc1ccc(Cl)c(Cl)c1Cl
active: [6] 50.3 µM | [11] 63.4 µM
inactive: [2] | [3] | [14] | [4] | [7] | [9] | [12] | [8] | [10]

O=C(NC(=O)c1c(F)cccc1F)Nc1ccc(OC(F)(F)C(F)OC(F)(F)F)c(Cl)c1 (configuration not stated)
inactive: [1] | [2] | [3] | [14] | [5] | [6] | [7] | [9] | [8] | [10]

CC1(C)CCC(Cc2ccc(Cl)cc2)C1(O)Cn1cncn1 (configuration not stated)
inactive: [1] | [3] | [14] | [4] | [10]
active: [6] 54.5 µM

C#CCOC(C(=O)OCCN(C)C)(c1ccccc1)c1ccccc1
inactive: [1] | [2] | [3] | [4] | [5] | [6] | [7] | [9] | [8] | [10] | [11] | [13]

CCCCC(CC)COP(=O)(Oc1ccccc1)Oc1ccccc1 (configuration not stated)
inactive: [2] | [3] | [14] | [4] | [6] | [10] | [11] | [13]

N#CCc1ccccc1
inactive: [1] | [2] | [3] | [4] | [5] | [6] | [7] | [9] | [12] | [8] | [10] | [11] | [13]

CCC(Br)(CC)C(=O)NC(N)=O
inactive: [1] | [2] | [3] | [4] | [5] | [6] | [9] | [12] | [8] | [10] | [11]

CN1C[C@H](CNC(=O)OCc2ccccc2)C[C@@H]2c3cccc4c3c(cn4C)C[C@H]21
inactive: [1] | [2] | [3] | [14] | [4] | [8] | [10] | [11] | [13]

N#CCC#N
active: [6] 27.3 µM
inactive: [1] | [2] | [3] | [14] | [4] | [7] | [10]

ClP(Cl)(Cl)(Cl)Cl
inactive: [1] | [2] | [3] | [14] | [4] | [7] | [9] | [12] | [10]

CCOP(=S)(OCC)SCn1nnc2ccccc2c1=O
active: [1] 54.9 µM | [2] 49 µM
inactive: [3] | [14] | [4] | [5] | [9] | [8] | [10] | [11] | [13]

c1ccc(C2CC2)c(OCC2=NCCN2)c1
inactive: [1] | [2] | [3] | [5] | [6] | [7] | [9] | [12] | [8] | [10] | [11] | [15] | [16] | [17] | [18] | [19]
